Assay results as given in PubChem BioAssay.
Calls of active or inactive are those of the source. Unless noted, how the calls were made is not given here.

How the values were obtained:
[1] = tested on: XIP peptide (Xip251-270) binding; experiment: small-molecule binders of XIP peptide, primary screen, biochemical, small-molecule microarray, fluorescence 635/667 nm, 0.1 µg/mL protein (AID 1182); conditions: fluorescent protein binding, 635 nm, higher = more signal, called active from +8 up or from −8 down
XIP peptide (Xip251-270) = experiment: small-molecule binders of XIP peptide, primary screen, biochemical, small-molecule microarray, fluorescence 635/667 nm, 0.5 µg/mL protein (AID 1183); conditions: small-molecule microarray binding, fluorescence 635 nm; higher = more signal
[2] = Plasmodium falciparum growth inhibition, primary screen, strain 3D7, DAPI fluorescence, 100 nL (AID 1184);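 further: parasites grown inside human red blood cells in medium with human serum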; conditions: P. falciparum 3D7 growth, 3 d, higher = more signal
[3] = target: Homeobox protein Hox-A13 (Mus musculus) (UniProt Q62424); experiment: inhibitors of HoxA13-DNA binding, primary screen, biochemical, fluorescence polarization, labeled oligonucleotide (AID 1185); conditions: 15 min, higher = more signal, called active from +8 up or from −8 down
Chain of Homeobox protein Hox-A13 (Mus musculus) (Q62424 whole entry, looked up): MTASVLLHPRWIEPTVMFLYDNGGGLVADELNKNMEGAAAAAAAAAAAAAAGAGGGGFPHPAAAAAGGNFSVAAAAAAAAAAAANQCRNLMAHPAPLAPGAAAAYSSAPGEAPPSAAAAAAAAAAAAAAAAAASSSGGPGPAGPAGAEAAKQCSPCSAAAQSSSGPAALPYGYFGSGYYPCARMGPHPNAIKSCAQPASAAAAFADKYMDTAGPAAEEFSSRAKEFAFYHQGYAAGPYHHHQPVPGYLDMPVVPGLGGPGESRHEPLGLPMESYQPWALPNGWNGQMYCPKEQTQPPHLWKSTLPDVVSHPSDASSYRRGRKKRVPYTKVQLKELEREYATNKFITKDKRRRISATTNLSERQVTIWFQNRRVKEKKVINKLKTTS

[4] = inhibitors of hydroxyurea-induced Chk1 phosphorylation, primary screen, imaging, HeLa, phospho-Chk1 antibody, percent positive cells (AID 1186); conditions: hydroxyurea-induced phospho-Chk1 immunofluorescence imaging, higher = more signal
[5] = inhibitors of hydroxyurea-induced Chk1 phosphorylation, primary screen, imaging, HeLa, phospho-Chk1 nuclear intensity (AID 1187); conditions: hydroxyurea-induced phospho-Chk1 immunofluorescence imaging, higher = more signal

| Compound | composite z-score [1] | composite z-score (XIP peptide (Xip251-270)) | z-score [2] | z-score [3] | z-score [4] | z-score [5] |
| --- | --- | --- | --- | --- | --- | --- |
| O=C1N(CCS(=O)(=O)c2ccccc2)c2ccccc2C[C@@]12COC(c1ccc(OCCCO)cc1)=N2 | 2.06 (inactive) | 0.861 | -1.39 | -4.69 (inactive) | -0.0621 (inactive) | -0.223 (inactive) |
| Cc1ccc(S[C@]2(C(=O)NCc3ccccc3)CC(=O)N(Cc3ccccc3)[C@@H]2c2ccc(CO)cc2)cc1 | 0.824 (inactive) | 0.849 | 0.101 | -2.39 (inactive) | -0.0397 (inactive) | 0.377 (inactive) |
| COc1ccc([Si](C)(C)[C@@H]2[C@@H](CC(=O)N3CCC[C@H]3CO)O[C@]3(C(=O)N(C)c4c(Br)cc(C)cc43)[C@H]2C)cc1 | 0.0849 (inactive) | 0.507 | -0.949 | -6.11 (inactive) | -0.477 (inactive) | -0.466 (inactive) |
| COc1cc2c(cc1OC)CN(C(=O)[C@@H]1[C@H]3C(=O)O[C@H](c4ccccc4)[C@H](c4ccccc4)N3[C@H](c3ccccc3OCCO)[C@@]13C(=O)Nc1ccc(C#CCNC(N)=O)cc13)CC2 | 0.12 (inactive) | 0.811 | -2.17 | 2.09 (inactive) | -0.229 (inactive) | -0.232 (inactive) |
| CN(C)C(=O)[C@]1(CCC(=O)OC(C)(C)C)N=C(c2ccc(OCCCO)cc2)O[C@@H]1c1ccccc1N=[N+]=[N-] | 0.639 (inactive) | 0.803 | -1.84 | -6.23 (inactive) | 0.201 (inactive) | 0.588 (inactive) |
| COC(=O)[C@@]1(Cc2ccccc2)N=C(c2ccc(OCCCO)cc2)O[C@H]1c1ccccc1N=[N+]=[N-] | 0.856 (inactive) | 0.887 | -2.27 | 0.459 (inactive) | -0.48 (inactive) | -0.775 (inactive) |
| COCCOC(=O)N1C(=O)[C@@]2(c3cc(C#CCC(C(=O)OC)C(=O)OC)ccc31)[C@H](c1ccc(O)cc1)N1[C@H](c3ccccc3)[C@H](c3ccccc3)OC(=O)[C@H]1[C@@H]2C(N)=O | 1.39 (inactive) | 0.619 | -0.486 | -3.8 (inactive) | 0.676 (inactive) | 0.98 (inactive) |
| C=CCOC(=O)[C@@H]1[C@H]2C(=O)O[C@H](c3ccccc3)[C@H](c3ccccc3)N2[C@H](c2ccc(OCCOC(=O)[C@@H]3C[C@@H]4C(=O)N[C@@H](Cc5ccccc5)C(=O)N4[C@@H]3c3cccc(OCCO)c3)cc2)[C@@]12C(=O)Nc1ccc(I)cc12 | 0.299 (inactive) | 0.738 | -1.69 | -0.282 (inactive) | 0.0948 (inactive) | 0.608 (inactive) |
| COc1ccc(C#Cc2ccc3c(c2)[C@]2(C(=O)N3)[C@H](C(=O)NC[C@H](O)c3ccccc3)[C@H]3C(=O)O[C@H](c4ccccc4)[C@H](c4ccccc4)N3[C@@H]2c2ccccc2OCCO)cc1 | 0.0376 (inactive) | 0.881 | -1.01 | -2.33 (inactive) | -0.166 (inactive) | -0.118 (inactive) |
| COC(=O)C[C@@H]1C[C@H](C)[C@]2(O1)C(=O)N(Cc1ccccc1)c1ccc(NC(C)=O)cc12 | -0.16 (inactive) | 0.295 | -1.78 | -3.77 (inactive) | -0.139 (inactive) | -0.194 (inactive) |
| O=C1OCCC=C[C@H]2OC34C=CCN(Cc5ccccc5)C(=O)[C@H]3N(CCCCCCO)C(=O)[C@@H]4C12 (stereo not given in full) | -0.271 (inactive) | 0.8 | 0.0921 | -4.32 (inactive) | 0.249 (inactive) | 0.489 (inactive) |
| C=CC(=C)C1=CCO[C@@H]1[C@H]1CCCN1S(=O)(=O)c1ccccc1[N+](=O)[O-] | 0.162 (inactive) | 0.281 | -1.51 | -2.41 (inactive) | -0.0283 (inactive) | 0.0588 (inactive) |
| [N-]=[N+]=NCc1ccccc1[C@@H]1OC(c2ccc(OCCCO)cc2)=N[C@]1(Cc1ccccc1N=[N+]=[N-])C(=O)NCc1ccccc1 | 0.304 (inactive) | 0.442 | -2.29 | 1.76 (inactive) | -0.76 (inactive) | -0.767 (inactive) |
| CCOC(=O)C[C@H]1[C@H](OC(=O)c2ccc(C(=O)c3ccccc3)cc2)[C@@H](NC(=O)C2CCCCC2)c2cc(OCCCO)ccc2N1C(=O)c1ccccc1 | -0.373 (inactive) | 0.186 | 0.863 | -2.97 (inactive) | 0.454 (inactive) | 0.0465 (inactive) |
| COC(=O)C(CC#Cc1ccc2c(c1)[C@]1(C(=O)N2)[C@H](C(=O)NC[C@H](O)c2ccccc2)[C@H]2C(=O)O[C@H](c3ccccc3)[C@H](c3ccccc3)N2[C@@H]1c1ccc(OCCO)cc1)C(=O)OC | 0.518 (inactive) | 0.736 | -2.15 | -2.24 (inactive) | -0.0625 (inactive) | -0.136 (inactive) |
| C=CCNC(=O)[C@H]1[C@@H]2C(=O)O[C@@H](c3ccccc3)[C@@H](c3ccccc3)N2[C@@H](c2ccc(O)cc2)[C@]12C(=O)N(C(=O)OCCOC)c1ccc(C#CCCO)cc12 | 0.855 (inactive) | 0.72 | -0.353 | -3.9 (inactive) | -0.537 (inactive) | -0.532 (inactive) |
| C=C[C@@H](COC(C)=O)N(Cc1ccccc1[N+](=O)[O-])S(=O)(=O)c1ccc(Br)cc1 | 2.18 (inactive) | 0.387 | -0.43 | -2.89 (inactive) | -0.472 (inactive) | -0.567 (inactive) |
| C=CCNC(=O)[C@@H]1[C@H]2C(=O)O[C@H](c3ccccc3)[C@H](c3ccccc3)N2[C@H](c2ccc(OCCO)cc2)[C@@]12C(=O)Nc1ccccc12 | 0.0997 (inactive) | 0.371 | -1.09 | -4.6 (inactive) | -0.122 (inactive) | -0.303 (inactive) |
| CN1C(=O)C2C=CC(C(O)c3ccccn3)N(Nc3ccccc3)C2C1=O (stereo not given) | 0.632 (inactive) | 0.325 | 0.0014 | -7.19 (inactive) | -0.827 (inactive) | -1.12 (inactive) |
| CCCC[C@H]1OB(O)C[C@H]2C1=C(C)C[C@H]1C(=O)N(Cc3ccccc3)C(=O)[C@H]12 | 0.0643 (inactive) | 0.911 | 0.508 | -7.36 (inactive) | -0.128 (inactive) | -0.379 (inactive) |
| CC(C)C(=C=CC[C@H](O)c1ccccc1OCCO)C[C@H](O)c1ccccn1 | 0.241 (inactive) | 0.0067 | -1.41 | -4.79 (inactive) | 0.293 (inactive) | 0.546 (inactive) |
| CC(C)C(=C=CC[C@@H](O)c1ccccc1OCCO)C[C@@H](O)c1ccccn1 | 2.26 (inactive) | 0.499 | -1.35 | -4.89 (inactive) | 0.0231 (inactive) | 0.215 (inactive) |
| CC(C)C(O)C1C=CC2C(=O)N(c3ccccc3)C(=O)C2N1Nc1ccc(C#N)cc1 (stereo not given) | 0.613 (inactive) | 0.748 | 0.207 | -2.61 (inactive) | -0.877 (inactive) | -0.419 (inactive) |
| C[C@H]1NC(=O)[C@H](Cc2ccccc2)NC(=O)[C@@]23C(=O)N[C@@H](Cc4ccccc4)C2[C@H](C)[C@@]2(C)O[C@H]2C3/C=C/C/C=C\CNC1=O (stereo not given in full) | -0.325 (inactive) | -1.16 | -1.45 | -5.77 (inactive) | -0.227 (inactive) | 0.0899 (inactive) |
| Cc1ccc(S[C@]2(C(=O)NC3CC3)CC(=O)N(Cc3ccccc3)[C@@H]2c2ccc(CO)cc2)cc1 | 0.795 (inactive) | 0.327 | -0.308 | -2.47 (inactive) | 0.0616 (inactive) | 0.0892 (inactive) |
